The record followed here is PubChem BioAssay (NCI).

About 83,000 compounds went through this panel and 20% of them were active in at least one assay; those are over-represented in the sample as a whole.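 Compound tested at a single concentration for 48 hours in 96-well plates; a percent growth value below 10 was scored as active.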 A number with no mark means an inactive call. Activity calls are given as the source filed them.

Some test systems named below: NCI-H23 lung; NCI-H226 lung; NCI-H322M lung; HOP-62 NSCLC; NCI-H460 lung; NCI-H522 lung; A549/ATCC NSCLC; 786-0 renal; COLO 205 colon; DU-145 prostate.
What all share (assay): NCI-60 one-dose screen, 48 h (100 = growth as untreated, 0 = no growth, -100 = all killed)
Holding throughout (details): 10 µM

As for `CCN(CC)CCC(CNc1c(C)cnc2cc(Cl)ccc12)c1ccc(Cl)cc1` (stereo not given), the growth in the experiment on NCI-H23 lung is 61.3%; in the experiment with NCI-H226 lung, 102%; in the experiment with NCI-H322M lung, 53.8%; in the experiment with HOP-62 NSCLC it was 66.2%; with NCI-H460 lung, 67.7%; in the experiment on NCI-H522 lung it was 31.7%. For the same compound, the growth was 64.7% in the experiment with A549/ATCC NSCLC, 58.2% with 786-0 renal, -45.5% (active) with COLO 205 colon and 79% with DU-145 prostate.
Regarding `CC1(C)CCC(=NNC(N)=S)CC1`, the growth in the experiment on NCI-H23 lung was 99.1%; with NCI-H226 lung, 110%; in the experiment with NCI-H322M lung, 115%; in the experiment on HOP-62 NSCLC, 111%; in the experiment with NCI-H460 lung it was 104%; in the experiment with NCI-H522 lung, 97.1%. For the same compound, the growth in the experiment with A549/ATCC NSCLC was 106%; in the experiment on 786-0 renal it was 113%; in the experiment with COLO 205 colon it was 125%; with DU-145 prostate, 111%.
With `O=C(Nc1cccc(-n2cc(-c3ccncc3)c(-c3ccc(O)c(Cl)c3)n2)c1)c1cc(C(F)(F)F)cc(C(F)(F)F)c1`, the growth was 57.5% in the experiment with NCI-H23 lung; 75.9% in the experiment with NCI-H226 lung; 74.3% with NCI-H322M lung; 78.9% with HOP-62 NSCLC; 21.5% in the experiment with NCI-H460 lung; 24.3% in the experiment with NCI-H522 lung. Further, the growth is 33.7% in the experiment with A549/ATCC NSCLC, 71.4% in the experiment with 786-0 renal, 94.8% in the experiment on COLO 205 colon and 73.5% in the experiment with DU-145 prostate.
Turning to `O=C(Nc1ccc(Cl)c(Cl)c1)Nc1c(Oc2ccc(Cl)c(Cl)c2)ccc(Cl)c1S(=O)(=O)O`, the growth in the experiment on NCI-H23 lung is 39.5%; in the experiment on NCI-H226 lung, 66%; in the experiment with NCI-H322M lung, 50.8%; with HOP-62 NSCLC it was 49.4%; with NCI-H460 lung, 9.02% (active); in the experiment with NCI-H522 lung, -1.66% (active). In addition, the growth in the experiment with A549/ATCC NSCLC was 37%; in the experiment with 786-0 renal, 35%; in the experiment on COLO 205 colon, -13.9% (active); in the experiment on DU-145 prostate, 21.1%.
Turning to `COc1cc2c(cc1OC)N(CCO)C1=C(C(=O)OC1)C2c1ccc(Cl)c(Cl)c1` (stereo not given), the growth was 104% in the experiment on NCI-H23 lung; 103% with NCI-H226 lung; 95.2% in the experiment on NCI-H322M lung; 98% with HOP-62 NSCLC; 104% in the experiment on NCI-H460 lung; 77.4% in the experiment on NCI-H522 lung. Also, the growth was 98.6% in the experiment with A549/ATCC NSCLC, 93.5% in the experiment with 786-0 renal, 116% in the experiment on COLO 205 colon and 109% in the experiment on DU-145 prostate.
In the case of `CC/C(=C(/c1ccc(OCCN(C)C)cc1)c1ccc(OC(=O)CCC(=O)c2c(C)[nH]c(/C=C3\N=C(c4ccc[nH]4)C=C3OC)c2C)cc1)c1ccccc1`, the growth is 52.3% in the experiment with NCI-H23 lung; 23.4% in the experiment with NCI-H226 lung; 75.3% in the experiment on NCI-H322M lung; 28% in the experiment with HOP-62 NSCLC; 51% in the experiment with NCI-H460 lung; -0.572% (active) in the experiment on NCI-H522 lung. Also, the growth was 11% with A549/ATCC NSCLC, 21.4% in the experiment with 786-0 renal, 28.3% with COLO 205 colon and 21.4% with DU-145 prostate.
As to `Cc1cc(C)c2c(n1)sc1c(Nc3ccc(Cl)cc3)ncnc12`, the growth in the experiment with NCI-H23 lung is 4.49% (active); in the experiment on NCI-H226 lung, 1.79% (active); with NCI-H322M lung, 32%; with HOP-62 NSCLC, 5.01% (active); with NCI-H460 lung, 5.8% (active); with NCI-H522 lung, 16.1%. The growth in the experiment on A549/ATCC NSCLC is 18.2%; in the experiment with 786-0 renal, -3.32% (active); in the experiment on COLO 205 colon it was 10.6%; in the experiment on DU-145 prostate, 6.73% (active).
As to `Nc1nc(Nc2ccccc2)n[nH]1`, the growth in the experiment with NCI-H23 lung is 94.7%; with NCI-H226 lung, 96.8%; in the experiment on NCI-H322M lung it was 108%; in the experiment with HOP-62 NSCLC, 92.3%; in the experiment on NCI-H460 lung, 108%; with NCI-H522 lung, 17.7%. For the same compound, the growth in the experiment on A549/ATCC NSCLC is 34.8%; with 786-0 renal, 101%; with COLO 205 colon, 114%; with DU-145 prostate, 117%.
Consider `CCOC(=O)c1ccc(NC(=O)Nc2ncc(Cl)cc2Cl)cc1`, for which the growth in the experiment with NCI-H23 lung was 93.9%; with NCI-H226 lung, 95.3%; in the experiment with NCI-H322M lung, 99.3%; with HOP-62 NSCLC, 104%; in the experiment with NCI-H460 lung, 93.3%; in the experiment on NCI-H522 lung it was -37.6% (active). For the same compound, the growth with A549/ATCC NSCLC was 40.7%; in the experiment with 786-0 renal, 92.9%; in the experiment with COLO 205 colon, 130%; in the experiment on DU-145 prostate it was 111%.
In the case of `O=C1OCC2=C1C(c1ccc(Cl)c(Cl)c1)c1cc3c(cc1N2CCO)OCCO3` (stereo not given), the growth in the experiment with NCI-H23 lung is 32.5%; in the experiment on NCI-H226 lung, 25.4%; in the experiment on NCI-H322M lung, 37.3%; in the experiment on HOP-62 NSCLC it was 34.1%; in the experiment on NCI-H460 lung, 6.2% (active); in the experiment on NCI-H522 lung it was -26.7% (active). The growth in the experiment with A549/ATCC NSCLC was 22.6%; in the experiment with 786-0 renal, 25.7%; in the experiment on COLO 205 colon, -11.9% (active); with DU-145 prostate, 6.74% (active).
Consider `Cc1ccc(C(=O)Nc2cccc(F)c2)cc1NC(=O)C1(c2ncnc3[nH]ccc23)CC1`, for which the growth was 68.2% in the experiment on NCI-H23 lung; 67.4% in the experiment with NCI-H226 lung; 116% in the experiment with NCI-H322M lung; 67.4% with HOP-62 NSCLC; 96.2% in the experiment on NCI-H460 lung; 61% with NCI-H522 lung. Further, the growth in the experiment on A549/ATCC NSCLC was 82.4%; in the experiment on 786-0 renal, 110%; in the experiment on COLO 205 colon, 59.1%; in the experiment on DU-145 prostate, 106%.
As to `COc1cc(Cl)cc(-c2nn(-c3cccc(NC(=O)Nc4ccc(Cl)c(Cl)c4)c3)cc2-c2ccncc2)c1`, the growth is 5.72% (active) in the experiment on NCI-H23 lung; 7.27% (active) in the experiment with NCI-H226 lung; 32.3% in the experiment on NCI-H322M lung; 15.7% in the experiment on HOP-62 NSCLC; 3.1% (active) in the experiment on NCI-H460 lung; -19% (active) in the experiment on NCI-H522 lung. Also, the growth in the experiment with A549/ATCC NSCLC is 11.4%; in the experiment with 786-0 renal, 19.6%; with COLO 205 colon, -70.3% (active); in the experiment with DU-145 prostate, 12.1%.
With `Fc1ccc(-c2nnc(-c3c(-c4ccc(F)cc4)nc4ccccn34)o2)cc1`, the growth in the experiment on NCI-H23 lung is 69%; in the experiment with NCI-H226 lung, 84.2%; with NCI-H322M lung, 105%; with HOP-62 NSCLC, 78.5%; with NCI-H460 lung, 70%; in the experiment with NCI-H522 lung, 25.9%. In addition, the growth in the experiment with A549/ATCC NSCLC is 72.4%; with 786-0 renal it was 88.2%; in the experiment on COLO 205 colon it was 79.5%; in the experiment on DU-145 prostate, 92.1%.
As for `COc1ccc(C2=Nc3c(C)nn(-c4ccccc4)c3NC(c3ccc(Oc4ccnc5cc(Cl)ccc45)c(OC)c3)C2)cc1` (stereo not given), the growth with NCI-H23 lung is 77.8%; in the experiment with NCI-H226 lung, 74.3%; in the experiment on NCI-H322M lung, 95.1%; in the experiment on HOP-62 NSCLC, 113%; with NCI-H460 lung it was 81.6%; in the experiment with NCI-H522 lung, 62.1%. Also, the growth was 84% in the experiment on A549/ATCC NSCLC, 89.8% with 786-0 renal, 83.6% in the experiment with COLO 205 colon and 100% with DU-145 prostate.
